The record followed here is PubChem BioAssay AID720706 (Broad Institute, 2013).

The whole screen tested about 350,000 compounds, of which about 5,500 (1.6%) were called active.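 The calls were made as follows: active = significant combined selectivity score with lowered wild-type GFP, culture density cut under 30%, mutant RFP and density less affected; inactive = any of these conditions unmet.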 Shown is part of a subset that was picked to be rich in actives.

This experiment can be described thus: reduced GFP signal of wild-type E. coli, primary screen, bacterial rRNA inhibitor project, GFP/RFP fluorescence, OD600, single point (AID 720706). The conditions noted are these: E. coli WT GFP vs humanized-ribosome RFP mutants, 24 h; GFP signal change (wild-type ribosome): stronger effect = lower value, DMSO median 0, no signal -100; OD600 change: measured here: OD600 growth, DMSO median 0, no signal -100; RFP signal change: measured here: RFP humanized mutant strains, DMSO median 0, no signal -100, concentration not given here.
`CC(C)NC(=O)N(C)C[C@H]1Oc2ncc(C#CC3(O)CCCC3)cc2C(=O)N([C@H](C)CO)C[C@@H]1C`: the GFP signal change (wild-type ribosome) is 2.98% (inactive), the OD600 change came out at 9.89% and the RFP signal change was 0.31%.

For `Cc1ccccc1OCCC(=O)OCC(=O)NC(C)c1ccccc1` (stereo unspecified), the GFP signal change (wild-type ribosome) was -11.5% (inactive), the OD600 change was -7.58% and the RFP signal change is 0.763%.

Regarding `CCCCn1c(-c2cccc(C)c2)nc2cc3[nH]c(=O)c(C(C)C)nc3cc21`, the GFP signal change (wild-type ribosome) was -29.5% (inactive), the OD600 change is -62% and the RFP signal change was 13.5%.

As to `CN(CC(=O)NCc1cccnc1)S(=O)(=O)c1cc(Cl)ccc1Cl`, the GFP signal change (wild-type ribosome) was 5.23% (inactive), the OD600 change is -2.3% and the RFP signal change stood at -0.601%.

Take `CC(O)c1ccc(OCCN(C)c2ccccn2)cc1` (stereo unspecified): the GFP signal change (wild-type ribosome) is 7.56% (inactive), the OD600 change was 9.08% and the RFP signal change is -0.281%.

With `CCN(CC)S(=O)(=O)c1ccc(N2CCCC2)c(NC(=O)c2ccc([N+](=O)[O-])o2)c1`, the GFP signal change (wild-type ribosome) was -27.2% (active), the OD600 change was 5.04% and the RFP signal change is 9.95%.

Regarding `COc1ccc(-n2cc(CNC3CCOCC3)c(-c3cccc(F)c3)n2)cc1`, the GFP signal change (wild-type ribosome) is -30.4% (active), the OD600 change was -24.4% and the RFP signal change came out at -1.67%.

For the molecule `CCN(CC)C(=O)c1sc2nc(-c3ccccc3)ccc2c1N`, the GFP signal change (wild-type ribosome) was -15.6% (active), the OD600 change was -3.66% and the RFP signal change was 4.88%.

As to `O=C(COC(=O)Cc1c[nH]c2ccccc12)NCCc1ccccc1`, the GFP signal change (wild-type ribosome) is 1.61% (inactive), the OD600 change was -7.07% and the RFP signal change was determined as 1.57%.

Take `COc1cc(NC(=S)NCc2ccco2)c(OC)cc1Cl`: the GFP signal change (wild-type ribosome) is 4.76% (inactive), the OD600 change was determined as 2.73% and the RFP signal change is 1.65%.

`COc1ccccc1N1CCN(C(=O)c2cc3c(-c4ccc(Cl)cc4)nn(C)c3s2)CC1`: the GFP signal change (wild-type ribosome) is 0.925% (inactive), the OD600 change is 11.2% and the RFP signal change was 2.25%.

Regarding `O=C(NCc1nnc(SCC(=O)N2CCCCCC2)o1)c1ccc(F)cc1`, the GFP signal change (wild-type ribosome) is 3.73% (inactive), the OD600 change was found to be 9.68% and the RFP signal change is 2.77%.

Consider `Cc1cccc(OCC(=O)NC(=S)Nc2ccccc2N2CCOCC2)c1`, for which the GFP signal change (wild-type ribosome) is -22.8% (active), the OD600 change turned out to be -9.72% and the RFP signal change was 1.75%.

Turning to `COCCn1c(SCC(=O)Nc2ccc(F)cc2F)nc2c(c1=O)SCC2`, the GFP signal change (wild-type ribosome) is 0.103% (inactive), the OD600 change came out at -1.78% and the RFP signal change is -3.71%.

For `CC(=O)Nc1ccc(NC(=O)C2CCCN(S(=O)(=O)c3ccc(Cl)cc3)C2)cc1` (stereo unspecified), the GFP signal change (wild-type ribosome) was 6.79% (inactive), the OD600 change is 9.12% and the RFP signal change stood at -1.21%.

Turning to `CCN(c1cccc(C)c1)S(=O)(=O)c1ccc(-c2coc(C)n2)cc1`, the GFP signal change (wild-type ribosome) was -9.48% (inactive), the OD600 change is -35% and the RFP signal change was -6.13%.

For `OC[C@@H]1[C@@H](c2ccccc2)C2(CN(Cc3cccc(F)c3)C2)N1CC1CCCC1`, the GFP signal change (wild-type ribosome) was -23.5% (inactive), the OD600 change was -64.7% and the RFP signal change was 20.6%.

As to `C[C@@H]1CN([C@H](C)CO)C(=O)c2cc(NC(=O)C3CCCCC3)ccc2O[C@@H](C)CCCCO[C@H]1CN(C)S(C)(=O)=O`, the GFP signal change (wild-type ribosome) is -1.08% (inactive), the OD600 change was determined as 0.309% and the RFP signal change is -2.76%.

On to `COc1ccc2c3c(n(C)c2c1)[C@H](CO)N(CC1CCCCC1)CC31CCN(Cc2nccs2)CC1`, for which the GFP signal change (wild-type ribosome) is 5.15% (inactive), the OD600 change was -34.3% and the RFP signal change was 21.2%.

For the molecule `O=C(COC(=O)Cc1ccc(Br)cc1)Nc1c(F)c(F)c(F)c(F)c1F`, the GFP signal change (wild-type ribosome) is -24.2% (active), the OD600 change is -11.5% and the RFP signal change is 3.44%.

`COc1ccccc1NC(=O)N[C@H]1CC[C@@H](CC(=O)NCc2ccc(Cl)c(Cl)c2)O[C@H]1CO`: the GFP signal change (wild-type ribosome) is -9.75% (inactive), the OD600 change came to -22.7% and the RFP signal change was 1.88%.

With `COc1ccccc1C(=O)NCCn1cc(SCC(=O)NCc2ccco2)c2ccccc21`, the GFP signal change (wild-type ribosome) was -24.1% (active), the OD600 change is -15.6% and the RFP signal change came to 1.51%.

For the molecule `C[C@@H]1CN([C@@H](C)CO)C(=O)c2cc(N(C)C)ccc2O[C@@H](C)CCCCO[C@@H]1CN(C)C(=O)CCC(F)(F)F`, the GFP signal change (wild-type ribosome) is -1.52% (inactive), the OD600 change came to -0.235% and the RFP signal change was found to be 1.42%.

As for `COc1ccccc1Oc1nc(-c2cccnc2)nc2ccccc12`, the GFP signal change (wild-type ribosome) was -34.3% (active), the OD600 change was -23.4% and the RFP signal change came out at -3.61%.

For `O=C(Nc1cc(F)ccc1F)N1CC(=O)N2[C@H](CO)[C@@H](c3ccc(-c4cccnc4)cc3)[C@@H]2C1`, the GFP signal change (wild-type ribosome) was -12% (inactive), the OD600 change was -3.71% and the RFP signal change was -3.33%.

`CCCNC(=O)N1[C@H](CO)[C@@H](c2ccc(-c3ccc(C(=O)N(C)C)cc3)cc2)[C@@H]1C#N`: the GFP signal change (wild-type ribosome) was 6.87% (inactive), the OD600 change was 16.3% and the RFP signal change was -2.83%.

Take `CCn1c2ccccc2c2cc(NC(=O)COC(=O)c3cc(S(=O)(=O)N4CCCCC4)ccc3Cl)ccc21`: the GFP signal change (wild-type ribosome) is 10.5% (inactive), the OD600 change was 8.82% and the RFP signal change turned out to be 4.22%.

On to `CCC(=O)N1[C@@H](CO)[C@H](c2ccc(-c3cccc(F)c3)cc2)[C@@H]1CNC(C)=O`, for which the GFP signal change (wild-type ribosome) is -3.61% (inactive), the OD600 change was found to be 3.25% and the RFP signal change is 2.12%.

On to `Cc1ccc2cc(/C=N/Nc3ccc(C(=O)O)cc3)c(Cl)nc2c1`, for which the GFP signal change (wild-type ribosome) was 8.25% (inactive), the OD600 change worked out at -7.45% and the RFP signal change is 2.99%.

In the case of `Cc1cc(C(=O)COc2ccccc2Cl)c(C)n1C1CC1`, the GFP signal change (wild-type ribosome) was -19.2% (inactive), the OD600 change turned out to be -34.3% and the RFP signal change was 0.284%.

Consider `COc1ccc2c3c([nH]c2c1)[C@H](CO)N(CC1CC1)CC31CN(C(=O)Nc2cccc(F)c2)C1`, for which the GFP signal change (wild-type ribosome) was -4% (inactive), the OD600 change was -2.33% and the RFP signal change was 0.442%.

On to `Cc1cccc(Nc2nc(-c3ccccc3)cs2)n1`, for which the GFP signal change (wild-type ribosome) was -36.3% (active), the OD600 change worked out at -28.1% and the RFP signal change was -6.26%.
